Reference: PubChem BioAssay (NCI)
Compounds without any hit were thinned out: in the full panel of roughly 83,000, 20% have a hit.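 Note: values are percent growth. 100 is the growth of untreated cells, values between 100 and 0 indicate rising inhibition; between -100 and 0 indicates cell death.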 A number with no mark means an inactive call. The source made the active and inactive calls. The calls were made as follows: active = growth percent below 10; inactive = the rest.

System: HL-60(TB) leukemia
Test: NCI-60 one-dose screen, 48 h (100 = growth as untreated, 0 = no growth, -100 = all killed)
Conditions: 10 µM unless noted

Compound	growth
OCCCCc1nccc2c1[nH]c1ccccc12	73.7%
CCOC(=O)c1sc(/N=C2\NC(=O)/C(=C/c3ccc(N4CCN(C)CC4)cc3)S2)nc1C	100%
CCCCn1c(-c2ccc(-c3nc(-c4ccc(Cl)cc4)no3)cc2)nc(-c2ccccc2)c1-c1ccccc1	61.4%
CO[C@@H](C)Cn1c(=O)n(C)c2cnc3ccc(-c4cncc(C(C)(C)O)c4)cc3c21	8.97% (active)
Clc1ccc(N/N=C(/c2ccccc2)c2ccccn2)nc1	3.11% (active)
COc1cc2nc(-c3cnc(N(C)C)nc3)nc(NC3CCN(Cc4ccccc4)CC3)c2cc1OC	-52.3% (active)
COc1cc(/C=C\c2cc(/C=C\c3ccc(O)c(OC)c3)n(C(=O)CNc3ccc(Cl)cc3)n2)ccc1O	-11.6% (active)
COc1ccc(-n2c(SCc3cc(OC)c(OC)c(OC)c3)nc3ccc(C)cc3c2=O)c(OC)c1	-44.3% (active)
COC1(OC)C2(Cl)CCC1(Cl)C(Cl)=C2Cl	139%
O=c1[nH]c(N2CCC(Cc3ccccc3)CC2)nc2sc3c(c12)CCCC3	95.7%
Cc1cc2ccccc2nc1-c1ccccc1F	97.4%
COc1cc(-c2nc(-c3nc4cc(C(=O)c5ccccc5)ccc4[nH]3)cc3c2[nH]c2ccccc23)cc(OC)c1OC	89.7%
CN(C)c1ccc2cc3c(cc2c1)Oc1ccccc1N3.[Cl][Zn][Cl]	-10.4% (active)
COc1ccc2c(c1)sc1nc(-c3ccccc3)c(-c3ccsc3)n12	14.2%
